Bioassay records from PubChem BioAssay.
TRHR ag = activates the human TRH receptor; P34981; activation, % at 2 µM; TRHR cells, calcium flux fluo-8, FDSS agonist mode; actives 0.18% (n = 360,000)
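Read-out: compound-evoked intracellular calcium rise in TRHR cells, fluo-8 dye, kinetic FDSS fluorescence at 1 s/cycle following a 10-cycle baseline. Cells cultured overnight before dye loading (30 min–1.5 h, RT).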
D1 agonist = human D1 receptor agonism | P21728 | HEK293 T-REx D1 cells, calcium flux, agonist mode | activation, % at 2 µM | actives 1% (n = 360,000)
Target sequence (P21728 whole entry, looked up): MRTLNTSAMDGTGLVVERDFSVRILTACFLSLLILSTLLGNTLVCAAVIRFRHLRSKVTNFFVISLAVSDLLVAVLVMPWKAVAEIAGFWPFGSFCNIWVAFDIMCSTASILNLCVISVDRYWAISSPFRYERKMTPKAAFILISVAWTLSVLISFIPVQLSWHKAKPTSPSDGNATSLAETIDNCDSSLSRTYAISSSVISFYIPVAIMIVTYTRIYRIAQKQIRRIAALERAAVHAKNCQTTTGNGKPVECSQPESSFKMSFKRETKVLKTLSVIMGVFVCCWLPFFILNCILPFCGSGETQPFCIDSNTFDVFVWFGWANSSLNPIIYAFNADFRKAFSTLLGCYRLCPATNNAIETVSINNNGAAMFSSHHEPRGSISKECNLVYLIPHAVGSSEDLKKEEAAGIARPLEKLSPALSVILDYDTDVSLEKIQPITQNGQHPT
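Agonism was scored from calcium flux recorded over 180 s (1 read/s) after pintool compound addition, following a 10-cycle baseline. Cells were inducible force-coupled HEK293 TREx D1, plated overnight at 30 C and loaded with no-wash calcium dye.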
D1 PAM = potentiators of human D1 dopamine receptor; P21728; HEK293 TREx D1 cells, calcium flux, dopamine EC20 potentiation; potentiation, % at 10 µM; actives 0.036% (n = 360,000); AID 504651; in the data active = potentiation above about 30%
TRHR enhancer = allosteric enhancers of human TRH receptor; P34981; TRHR cells, fluo-8 calcium fluorescence, EC20 TRH enhancement; enhancement, % at 2 µM; actives 0.66% (n = 360,000); in the data active = enhancement above about 30%
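TRHR-expressing cells loaded with fluo-8 calcium dye were read kinetically (ex 480/em 530) during compound addition, then stimulated with an EC20 of TRH (10 nM final). Enhancement of the Gq-mediated intracellular calcium response was scored.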
D1 antagonist = human D1 dopamine receptor antagonism; P21728; HEK293 TREx D1 cells, calcium flux, dopamine EC80; hits give low values; activity change, negative = inhibition, % at 10 µM; actives 3.2% (n = 360,000); AID 504652; in the data active = activity change below about -30%
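Calcium flux readout: force-coupled, inducible Hek293 Trex D1 line, cells induced overnight at 30 C with tetracycline, dye-loaded 30–90 min at RT. Antagonism scored against EC80 dopamine challenge given 180 s after compound.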
A number is an active result. In the library only some 4.7% were active in any assay of this set; here they are far more common. Rule as the data show it, unless noted: active = activation above about 30%; inactive = the rest.

What do the screens show for `O=C(N/N=C/c1cc([N+](=O)[O-])ccc1O)c1cccc(N2CCCC2=O)c1`?
TRHR ag: inactive; D1 agonist: inactive; D1 PAM: inactive; TRHR enhancer: inactive; D1 antagonist: inactive

What do the screens show for `O=C(COc1ccc(Cl)cc1)OCC(=O)N1CCCC1`?
TRHR ag: inactive; D1 agonist: inactive; D1 PAM: inactive; TRHR enhancer: inactive; D1 antagonist: inactive

Results for COc1ccccc1N1CCN(C(=O)c2cc3c(=O)n(C)c4ccccc4c3s2)CC1 ?
TRHR ag: inactive; D1 agonist: inactive; D1 PAM: inactive; TRHR enhancer: inactive; D1 antagonist: -53

What do the screens show for `O=C(NCc1cccnc1)c1cccc2c1C(=O)N(C1CCCCC1)C2`?
TRHR ag: inactive; D1 agonist: inactive; D1 PAM: inactive; TRHR enhancer: inactive; D1 antagonist: -58

Results for CC1(c2ccc(OC(F)F)cc2)NC(=O)N(CC(=O)Nc2ccc(F)cc2)C1=O (stereo not given) ?
TRHR ag: inactive; D1 agonist: inactive; D1 PAM: inactive; TRHR enhancer: inactive; D1 antagonist: inactive

How did CC(=O)CSc1ccc(-c2nc3ccccc3[nH]2)cn1 do in these assays?
TRHR ag: inactive; D1 agonist: inactive; D1 PAM: inactive; TRHR enhancer: inactive; D1 antagonist: inactive

Results for COc1ccc2nc(C)cc(NCc3ccc(F)cc3)c2c1 ?
TRHR ag: inactive; D1 agonist: 85; D1 PAM: inactive; TRHR enhancer: inactive; D1 antagonist: inactive

How did CC(C)CNC(=S)N1CCC(Cc2ccccc2)CC1 do in these assays?
TRHR ag: inactive; D1 agonist: inactive; D1 PAM: inactive; TRHR enhancer: inactive; D1 antagonist: -36

How did Cc1sc2nc(SCC(=O)N3CCCC3)[nH]c(=O)c2c1C do in these assays?
TRHR ag: inactive; D1 agonist: inactive; D1 PAM: inactive; TRHR enhancer: inactive; D1 antagonist: -34

How did CCCN(CCC)C(C)C(=O)NCC1(c2ccccc2)CCCC1 (stereo not given) do in these assays?
TRHR ag: inactive; D1 agonist: inactive; D1 PAM: inactive; TRHR enhancer: inactive; D1 antagonist: -41

Results for Cn1c(=O)c(C(=O)NNC(=O)c2cccc(Cl)c2)c(O)c2ccccc21 ?
TRHR ag: inactive; D1 agonist: inactive; D1 PAM: inactive; TRHR enhancer: inactive; D1 antagonist: inactive

How did O=C(CCCN1CCC(O)(c2cccc(C(F)(F)F)c2)CC1)c1ccc(F)cc1 do in these assays?
TRHR ag: inactive; D1 agonist: 61; D1 PAM: inactive; TRHR enhancer: inactive; D1 antagonist: inactive

Results for CC(Oc1ccccc1)C(=O)Nc1cccc(-c2cn3cccnc3n2)c1 (stereo not given) ?
TRHR ag: inactive; D1 agonist: inactive; D1 PAM: inactive; TRHR enhancer: inactive; D1 antagonist: inactive

What do the screens show for `Cc1ccc(OCCNC(=O)c2cccc(Oc3ccc(C(F)(F)F)cc3[N+](=O)[O-])c2)cc1`?
TRHR ag: inactive; D1 agonist: 44; D1 PAM: inactive; TRHR enhancer: inactive; D1 antagonist: inactive

What do the screens show for `O=C1[C@H]2C(c3ccccc3)=NN(c3ccccc3)[C@H]2C(=O)N1c1ccccc1`?
TRHR ag: inactive; D1 agonist: inactive; D1 PAM: inactive; TRHR enhancer: inactive; D1 antagonist: -45

Results for COc1ccc(NC(=O)Cn2c(=O)n(Cc3nc(C)no3)c(=O)c3cc4c(cc32)OCO4)cc1OC ?
TRHR ag: inactive; D1 agonist: inactive; D1 PAM: inactive; TRHR enhancer: inactive; D1 antagonist: inactive

How did COc1cccc(-c2ccc(NC(=O)C3CCCN(CCCn4cccn4)C3)cc2)c1 (stereo not given) do in these assays?
TRHR ag: inactive; D1 agonist: 38; D1 PAM: inactive; TRHR enhancer: inactive; D1 antagonist: inactive

How did Cn1nnnc1SCC(=O)c1cccs1 do in these assays?
TRHR ag: inactive; D1 agonist: inactive; D1 PAM: inactive; TRHR enhancer: inactive; D1 antagonist: inactive

What do the screens show for `COc1ccc2cc(CN(C(=O)Nc3ccccc3OC)C3CCCC3)c(=O)[nH]c2c1`?
TRHR ag: inactive; D1 agonist: inactive; D1 PAM: inactive; TRHR enhancer: inactive; D1 antagonist: -33

Results for NC(N)=NCCC[C@H](NC(=O)CNC(=O)c1ccccc1)C(=O)Nc1cc(C(F)(F)F)ccc1Cl ?
TRHR ag: inactive; D1 agonist: inactive; D1 PAM: inactive; TRHR enhancer: inactive; D1 antagonist: inactive

How did O=C(OCC(=O)N1CCOCC1)c1cccc(S(=O)(=O)Nc2ccc(F)cc2)c1 do in these assays?
TRHR ag: inactive; D1 agonist: inactive; D1 PAM: inactive; TRHR enhancer: inactive; D1 antagonist: inactive
